# According to the supplement of paper PMC10849652:
# About 7,900 targets were measured; listed, in parts, are those with a hit and a random draw of the rest. About 0.6% of all pairs of compound and target were hits. Values without a mark were called inactive.
# Legend:
# Assay in all cases: log2 fold change, soluble protein after heating vs DMSO (PISA); higher = thermal stabilisation; K562 cells, 10 uM, 30 min; active = over 0.2 and 3.5 SD of the protein, either way, in both replicates (recomputed)
# [1] = compound: COC1=CC=C(C=C1)CN2C=CC3=C2C=C(C=C3)C(=O)NO
# Outline: (§1)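 Soluble protein was quantified by TMTpro 16plex LC-MS/MS after channel sums were equalised. It was obtained as the supernatant after 21,000xg for 90 min from pooled aliquots of K562 cells (2×10^6 cells/mL, 10 μM compound, 30 min) heated for 3 min across 48°C-58°C and extracted in PBS with 0.5% NP-40 at 4°C. Thermal stability values are relative to control samples and come from duplicates. They are given as log2 fold changes.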
# [2] = compound: CON(C)C(=O)N1N=C(c2cc(F)ccc2F)S[C@@]1(CCCN)c1ccccc1 [filanesib]
# Outline: as §1
# [3] = compound: CO[C@H]1C[C@@H]2CC[C@@H](C)[C@@](O)(O2)C(=O)C(=O)N2CCCC[C@H]2C(=O)O[C@H]([C@H](C)C[C@@H]2CC[C@H](n3cnnn3)[C@H](OC)C2)CC(=O)[C@H](C)/C=C(\C)[C@@H](O)[C@@H](OC)C(=O)[C@H](C)C[C@H](C)/C=C/C=C/C=C/1C [zotarolimus]
# Outline: as §1
# [4] = compound: COc1cc(C(=O)O)ccc1NC(=O)[C@@H]1N[C@@H](CC(C)(C)C)[C@](C#N)(c2ccc(Cl)cc2F)[C@H]1c1cccc(Cl)c1F [idasanutlin]
# Outline: as §1
# [5] = compound: COc1cc(Nc2ncc3c(n2)-c2ccc(Cl)cc2C(c2c(F)cccc2OC)=NC3)ccc1C(=O)O [alisertib]
# Outline: as §1
# [6] = compound: COc1cc2nc(-c3cc(F)ccc3O)nc(N[C@@H]3CNC[C@H]3C(C)(C)O)c2cc1OC
# Outline: as §1
# [7] = compound: COc1cc2ncnc(Nc3ccc(F)c(Cl)c3)c2cc1OCCCN1CCOCC1 [gefitinib]
# Outline: as §1
# [8] = compound: COc1cccc2cc(-c3nc([C@H]4CC[C@H](C(=O)O)CC4)n4ncnc(N)c34)[nH]c12
# Outline: as §1
# [9] = compound: CS(=O)(=O)CCNCc1ccc(-c2ccc3ncnc(Nc4ccc(OCc5cccc(F)c5)c(Cl)c4)c3c2)o1 [lapatinib]
# Outline: as §1
# [10] = compound: CS(=O)(=O)N1CCN(Cc2cc3nc(-c4cccc5[nH]ncc45)nc(N4CCOCC4)c3s2)CC1 [pictilisib]
# Outline: as §1
# Sequence of UniProt Q8TEQ6 (Q8TEQ6 whole entry, looked up): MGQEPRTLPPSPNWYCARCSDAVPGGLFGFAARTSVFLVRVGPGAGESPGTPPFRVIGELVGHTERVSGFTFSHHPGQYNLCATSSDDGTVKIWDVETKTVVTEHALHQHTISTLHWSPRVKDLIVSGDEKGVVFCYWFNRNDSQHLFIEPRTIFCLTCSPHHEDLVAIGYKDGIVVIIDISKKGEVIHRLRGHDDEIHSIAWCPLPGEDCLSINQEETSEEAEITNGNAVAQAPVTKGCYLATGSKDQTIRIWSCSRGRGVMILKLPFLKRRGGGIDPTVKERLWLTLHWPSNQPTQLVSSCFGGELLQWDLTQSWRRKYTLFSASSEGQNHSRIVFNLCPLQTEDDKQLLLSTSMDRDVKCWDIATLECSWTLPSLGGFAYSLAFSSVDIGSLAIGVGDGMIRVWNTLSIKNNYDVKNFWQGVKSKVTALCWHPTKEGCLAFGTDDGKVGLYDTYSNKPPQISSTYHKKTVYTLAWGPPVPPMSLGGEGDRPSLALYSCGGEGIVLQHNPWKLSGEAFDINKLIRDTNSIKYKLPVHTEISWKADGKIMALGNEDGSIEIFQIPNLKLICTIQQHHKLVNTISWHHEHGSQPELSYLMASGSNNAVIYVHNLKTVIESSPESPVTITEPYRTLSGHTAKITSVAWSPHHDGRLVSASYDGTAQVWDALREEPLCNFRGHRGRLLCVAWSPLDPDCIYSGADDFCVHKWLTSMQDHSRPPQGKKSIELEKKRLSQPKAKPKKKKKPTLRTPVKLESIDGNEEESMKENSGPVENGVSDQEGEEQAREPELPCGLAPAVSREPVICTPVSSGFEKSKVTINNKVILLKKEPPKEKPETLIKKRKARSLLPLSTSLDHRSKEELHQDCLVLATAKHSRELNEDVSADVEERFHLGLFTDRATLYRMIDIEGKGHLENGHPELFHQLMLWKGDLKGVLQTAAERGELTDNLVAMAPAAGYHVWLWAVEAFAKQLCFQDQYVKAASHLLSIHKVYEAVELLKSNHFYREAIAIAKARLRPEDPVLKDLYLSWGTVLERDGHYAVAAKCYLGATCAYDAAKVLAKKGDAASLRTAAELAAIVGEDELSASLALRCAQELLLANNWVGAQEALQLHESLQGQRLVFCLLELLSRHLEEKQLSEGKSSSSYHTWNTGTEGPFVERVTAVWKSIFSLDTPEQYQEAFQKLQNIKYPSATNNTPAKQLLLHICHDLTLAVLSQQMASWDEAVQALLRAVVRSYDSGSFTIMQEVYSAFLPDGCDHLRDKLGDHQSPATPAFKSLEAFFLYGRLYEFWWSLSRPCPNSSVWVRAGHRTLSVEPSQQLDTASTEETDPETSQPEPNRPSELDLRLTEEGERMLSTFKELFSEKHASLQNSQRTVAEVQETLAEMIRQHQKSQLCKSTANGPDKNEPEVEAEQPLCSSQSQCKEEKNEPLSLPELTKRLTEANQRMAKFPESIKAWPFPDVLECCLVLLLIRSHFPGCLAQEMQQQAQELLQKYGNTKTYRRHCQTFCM
# Sequence of UniProt Q86UL3 (Q86UL3 whole entry, looked up): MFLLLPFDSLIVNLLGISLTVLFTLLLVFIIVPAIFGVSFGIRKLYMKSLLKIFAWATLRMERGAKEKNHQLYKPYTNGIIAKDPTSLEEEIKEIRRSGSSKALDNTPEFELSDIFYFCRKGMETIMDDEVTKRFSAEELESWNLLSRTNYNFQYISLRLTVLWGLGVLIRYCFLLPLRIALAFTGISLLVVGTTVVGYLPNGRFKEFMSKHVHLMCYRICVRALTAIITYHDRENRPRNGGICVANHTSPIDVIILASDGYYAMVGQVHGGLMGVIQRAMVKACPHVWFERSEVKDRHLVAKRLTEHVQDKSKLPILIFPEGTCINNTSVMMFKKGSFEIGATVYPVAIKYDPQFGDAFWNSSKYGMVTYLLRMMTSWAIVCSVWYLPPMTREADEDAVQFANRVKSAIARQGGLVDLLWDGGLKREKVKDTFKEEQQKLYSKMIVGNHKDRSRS
# Sequence of UniProt Q9NRD1 (Q9NRD1 whole entry, looked up): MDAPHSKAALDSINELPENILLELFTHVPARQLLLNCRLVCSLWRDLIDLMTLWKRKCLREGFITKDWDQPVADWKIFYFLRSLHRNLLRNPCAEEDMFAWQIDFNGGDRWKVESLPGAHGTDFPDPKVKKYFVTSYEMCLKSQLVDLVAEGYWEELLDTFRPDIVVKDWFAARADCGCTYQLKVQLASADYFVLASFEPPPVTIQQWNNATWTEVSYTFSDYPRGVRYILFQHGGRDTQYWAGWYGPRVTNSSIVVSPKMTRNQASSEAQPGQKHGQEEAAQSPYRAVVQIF
# Sequence of UniProt Q86VS8 (Q86VS8 whole entry, looked up): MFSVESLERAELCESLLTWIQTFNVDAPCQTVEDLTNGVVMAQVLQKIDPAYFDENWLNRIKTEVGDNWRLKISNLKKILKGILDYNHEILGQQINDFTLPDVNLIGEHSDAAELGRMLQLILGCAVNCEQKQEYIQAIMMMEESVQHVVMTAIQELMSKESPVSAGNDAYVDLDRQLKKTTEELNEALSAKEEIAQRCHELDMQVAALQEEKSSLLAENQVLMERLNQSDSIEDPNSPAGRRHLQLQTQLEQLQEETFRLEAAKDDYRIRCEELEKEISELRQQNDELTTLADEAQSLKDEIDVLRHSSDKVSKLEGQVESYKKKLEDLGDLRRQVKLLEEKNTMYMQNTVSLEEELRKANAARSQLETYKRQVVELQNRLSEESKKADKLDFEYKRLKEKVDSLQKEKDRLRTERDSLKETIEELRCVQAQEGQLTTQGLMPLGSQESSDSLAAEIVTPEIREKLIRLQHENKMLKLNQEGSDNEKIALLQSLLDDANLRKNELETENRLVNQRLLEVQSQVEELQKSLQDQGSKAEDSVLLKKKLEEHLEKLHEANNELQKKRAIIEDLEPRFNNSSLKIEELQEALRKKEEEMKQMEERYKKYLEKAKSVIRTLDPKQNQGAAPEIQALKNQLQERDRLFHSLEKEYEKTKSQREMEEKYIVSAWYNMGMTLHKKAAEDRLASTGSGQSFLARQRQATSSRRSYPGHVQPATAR
# Sequence of UniProt Q00688 (Q00688 whole entry, looked up): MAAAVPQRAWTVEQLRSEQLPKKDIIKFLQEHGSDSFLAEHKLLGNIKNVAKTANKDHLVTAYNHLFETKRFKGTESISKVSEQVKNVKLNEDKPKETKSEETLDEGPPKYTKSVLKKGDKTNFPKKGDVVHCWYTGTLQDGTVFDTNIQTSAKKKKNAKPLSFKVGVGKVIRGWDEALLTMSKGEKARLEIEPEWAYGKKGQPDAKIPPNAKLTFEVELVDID
# Sequence of UniProt P05114 (P05114 whole entry, looked up): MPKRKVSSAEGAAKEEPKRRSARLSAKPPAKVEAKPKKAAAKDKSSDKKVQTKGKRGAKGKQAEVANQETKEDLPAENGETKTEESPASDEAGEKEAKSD
# Sequence of UniProt P07686 (P07686 whole entry, looked up): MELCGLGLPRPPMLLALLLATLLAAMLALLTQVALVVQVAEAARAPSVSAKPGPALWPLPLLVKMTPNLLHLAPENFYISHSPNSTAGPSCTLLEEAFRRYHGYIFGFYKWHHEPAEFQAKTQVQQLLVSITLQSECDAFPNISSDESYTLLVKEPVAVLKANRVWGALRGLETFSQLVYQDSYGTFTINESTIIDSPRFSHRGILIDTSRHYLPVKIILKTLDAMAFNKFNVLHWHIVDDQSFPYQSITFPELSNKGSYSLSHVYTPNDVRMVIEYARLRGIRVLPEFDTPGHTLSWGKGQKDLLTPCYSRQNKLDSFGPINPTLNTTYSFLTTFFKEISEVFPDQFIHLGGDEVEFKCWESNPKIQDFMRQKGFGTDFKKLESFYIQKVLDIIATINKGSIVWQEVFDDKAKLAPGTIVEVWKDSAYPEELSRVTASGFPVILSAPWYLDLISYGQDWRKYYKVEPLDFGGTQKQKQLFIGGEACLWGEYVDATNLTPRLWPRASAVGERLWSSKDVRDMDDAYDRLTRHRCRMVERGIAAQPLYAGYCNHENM
# Sequence of UniProt Q9UQC2 (Q9UQC2 whole entry, looked up): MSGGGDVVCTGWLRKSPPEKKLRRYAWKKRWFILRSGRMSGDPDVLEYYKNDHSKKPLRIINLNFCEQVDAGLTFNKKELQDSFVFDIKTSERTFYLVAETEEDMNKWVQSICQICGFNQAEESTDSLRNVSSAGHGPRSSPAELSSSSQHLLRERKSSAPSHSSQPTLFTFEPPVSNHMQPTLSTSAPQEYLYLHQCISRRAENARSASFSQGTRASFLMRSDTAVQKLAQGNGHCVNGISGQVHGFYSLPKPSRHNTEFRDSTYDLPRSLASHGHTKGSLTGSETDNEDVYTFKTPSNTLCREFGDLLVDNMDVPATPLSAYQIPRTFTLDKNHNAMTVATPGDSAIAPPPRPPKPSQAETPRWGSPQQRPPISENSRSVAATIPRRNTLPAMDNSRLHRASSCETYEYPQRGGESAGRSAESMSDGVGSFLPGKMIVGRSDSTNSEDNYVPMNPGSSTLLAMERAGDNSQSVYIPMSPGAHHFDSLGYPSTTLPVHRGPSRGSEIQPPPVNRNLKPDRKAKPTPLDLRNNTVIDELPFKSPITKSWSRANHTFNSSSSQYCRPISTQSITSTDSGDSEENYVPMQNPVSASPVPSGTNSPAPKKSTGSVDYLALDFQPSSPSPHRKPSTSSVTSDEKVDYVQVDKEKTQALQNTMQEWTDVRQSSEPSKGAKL
# Sequence of UniProt Q12894 (Q12894 whole entry, looked up): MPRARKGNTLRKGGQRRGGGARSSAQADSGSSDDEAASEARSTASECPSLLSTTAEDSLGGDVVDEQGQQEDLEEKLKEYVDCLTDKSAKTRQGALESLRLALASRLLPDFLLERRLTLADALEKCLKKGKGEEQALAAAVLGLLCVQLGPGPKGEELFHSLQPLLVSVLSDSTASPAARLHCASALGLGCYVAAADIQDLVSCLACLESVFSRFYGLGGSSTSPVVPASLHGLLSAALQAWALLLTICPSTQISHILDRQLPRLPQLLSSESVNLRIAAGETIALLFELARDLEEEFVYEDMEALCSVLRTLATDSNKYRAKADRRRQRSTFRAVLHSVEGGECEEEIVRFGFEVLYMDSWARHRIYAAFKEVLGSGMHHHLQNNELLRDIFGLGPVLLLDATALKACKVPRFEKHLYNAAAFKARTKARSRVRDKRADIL
Target,log2 fold change [1],log2 fold change [2],log2 fold change [3],log2 fold change [4],log2 fold change [5],log2 fold change [6],log2 fold change [7],log2 fold change [8],log2 fold change [9],log2 fold change [10]
HMGN1 (UniProt P05114),0.01,0.044,-0.034,0.026,-0.04,0.059,-0.07,0.026,-0.09,-0.003
HOOK3 (UniProt Q86VS8),-0.074,-0.108,0.001,0.036,0.07,0.014,-0.006,0.018,0.032,-0.021
GDI1 (UniProt P31150),-0.073,-0.043,0.01,-0.056,-0.067,0.045,-0.011,0.037,-0.032,-0.006
HK2 (UniProt P52789),0.035,0.031,0.03,-0.064,-0.124,0.097,-0.07,0.005,-0.206,-0.353 (active)
IFRD2 isoform 2 (UniProt Q12894),-0.073,0.008,0.24,0,-0.278,-0.219,0.128,0.508 (active),0.037,0.336
GEMIN5 (UniProt Q8TEQ6),0.017,0.037,0.039,-0.024,-0.041,-0.235 (active),0.013,-0.035,0.015,-0.021
FBXO6 (UniProt Q9NRD1),-0.016,0.008,0.044,-0.17,-0.043,0.022,0.059,0.038,0.026,-0.091
GTF2A1 (UniProt P52655),-0.102,0.031,0,0.012,-0.126,-0.069,0.111,0.043,0.006,0.012
HEXB (UniProt P07686),0.012,-0.092,-0.042,0.018,-0.058,0.017,0.005,0.044,-0.001,0.021
HNRNPK isoform 2 (UniProt P61978),0.008,-0.001,-0.022,-0.011,-0.004,-0.035,0.051,0.049,-0.016,0.004
HNRNPC isoform 2 (UniProt P07910),0.009,0.39,-0.024,0.796,-0.052,-0.041,0.002,-0.065,-0.026,0.065
GLB1 (UniProt P16278),0.002,-0.033,0.009,-0.015,-0.078,-0.015,0.031,0.045,0.024,0.006
GPAT4 (UniProt Q86UL3),-0.034,-0.024,0.055,-0.093,0.01,0.188,0.006,-0.046,-0.031,0.036
FMC1 (UniProt Q96HJ9),0.068,-0.037,-0.101,-0.091,-0.042,-0.008,0.06,0.023,-0.018,0.024
GLIPR2 (UniProt Q9H4G4),0,-0.147,0.024,0.096,-0.031,-0.239,–,-0.036,0.103,-0.011
HEXA (UniProt P06865),0.028,-0.066,-0.015,-0.012,-0.095,0.01,-0.005,0.035,0,0.03
GEMIN2 (UniProt O14893),-0.099,0.132,-0.093,0.034,-0.017,-0.045,0.032,-0.029,0.034,0.016
GNB2 (UniProt P62879),-0.051,0.034,-0.006,-0.058,-0.068,0.089,0.085,-0.071,0,0.13
IFT80 isoform 3 (UniProt Q9P2H3),-0.128,-0.043,0.003,-0.066,-0.039,0.01,-0.07,0.04,-0.038,0.034
FBXO42 (UniProt Q6P3S6),-0.037,0.011,0.025,0.009,0.047,-0.054,0.036,0.07,0.063,-0.088
FOXO3 (UniProt O43524),0.027,-0.069,0.083,0.154,0.149,-0.067,–,-0.068,-0.106,-0.09
GDPD1 (UniProt Q8N9F7),0.353 (active),0.056,0.13,0.156,-0.068,0.208,0.067,0.021,0.04,0.085
GCC2 (UniProt Q8IWJ2),-0.037,0.137,0.074,0.065,-0.046,-0.037,0.024,-0.11,0.056,0.014
HMGCR isoform 3 (UniProt P04035),-0.097,-0.027,0,0.188,-0.146,0.166,0.01,-0.045,-0.066,-0.13
GTPBP6 (UniProt O43824),-0.105,0.049,0.061,0.018,-0.217,–,-0.146,0,–,-0.012
GTF2E2 (UniProt P29084),-0.014,0.034,0.027,-0.03,-0.027,0,0.009,-0.056,0.022,0.031
GHDC (UniProt Q8N2G8),-0.026,-0.127,0.021,0.061,-0.057,-0.13,0.037,0.087,0.042,0.042
GAB2 (UniProt Q9UQC2),0.044,-0.053,-0.145,0.084,0.007,-0.526,–,-0.236,0.033,-0.348
GCDH (UniProt Q92947),0.02,-0.081,0.027,-0.066,-0.066,-0.011,0.042,0.016,-0.004,-0.02
FKBP3 (UniProt Q00688),0.219,-0.04,0.354 (active),-0.015,-0.052,0.047,-0.023,0,-0.029,0.004
